The text below walks through data of ChEMBL document CHEMBL3988442, “University of Dundee, Small-Polar-MMV Screening Library” (2021).

The structures appear in SMILES notation. The campaign covered roughly 69,000 compounds. About 420 (0.61%) showed an effect of 50% or more. The entries come from a sample that favours strong results as a whole.

For this assay, the target named is T1, Histidine--tRNA ligase (Leishmania infantum) (UniProt A4I591).
T1 sequence (whole entry): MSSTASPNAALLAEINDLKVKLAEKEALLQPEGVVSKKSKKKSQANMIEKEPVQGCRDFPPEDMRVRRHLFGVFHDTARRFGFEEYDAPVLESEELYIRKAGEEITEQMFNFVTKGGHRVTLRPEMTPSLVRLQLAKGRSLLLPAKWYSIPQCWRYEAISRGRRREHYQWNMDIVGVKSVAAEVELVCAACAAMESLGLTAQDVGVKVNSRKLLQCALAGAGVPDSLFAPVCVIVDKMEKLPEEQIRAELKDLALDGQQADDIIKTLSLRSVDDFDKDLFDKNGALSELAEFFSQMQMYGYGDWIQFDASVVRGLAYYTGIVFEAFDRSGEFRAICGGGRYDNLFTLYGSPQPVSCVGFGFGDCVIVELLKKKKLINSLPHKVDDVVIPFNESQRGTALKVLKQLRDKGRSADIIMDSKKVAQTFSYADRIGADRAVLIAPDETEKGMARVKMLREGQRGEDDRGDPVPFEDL
The experiment in a line: Leishmania infantum Histidine tRNA synthetase (LdHisRS). The assay is classed as functional. More on the design: scale not given: in the data most compounds retested in dose-response had high values. As to conditions: 30 µM.
`Cc1nc(CO[C@H]2CN(C(=O)c3cnoc3C)[C@@H]3COC[C@H]23)cs1`: the Percent Effect was determined as 10%.

The molecule `COCCN1C(=O)[C@H]2CC[C@@H]1CN(S(=O)(=O)c1cccc(Cl)c1)C2` registered a Percent Effect of 0%.

On to `O=C(c1ccc(F)cc1)N1C[C@@H]2OCCN(c3ncccn3)[C@@H]2C1`, for which the Percent Effect came out at 18.9%.

For `CCCn1nc2c(cc1=O)CN(Cc1ncc(C(C)(C)C)o1)CC2`, the Percent Effect came out at 45.5%.

In the case of `O=C1O[C@@H]2CN(Cc3ccncc3)C[C@@H]2N1CCCN1CCOCC1`, the Percent Effect is -6.67%.

`COCCN1CCO[C@H]2CN(Cc3cc[nH]n3)C[C@H]21` displayed a Percent Effect of 23.8%.

`O=C(C1=NN(Cc2ccccc2)c2ccccc2S1(=O)=O)N1CCCC1` gave a Percent Effect of 53.9%.

With `Cc1n[nH]c(CN2CCN(Cc3ccccc3)[C@@H]3CS(=O)(=O)C[C@@H]32)n1`, the Percent Effect was 32%.

For `COc1ccc(-n2cc(CNC(=O)c3ccccn3)nn2)cc1`, the Percent Effect was determined as 18.8%.

In turn, `Cc1ccc(N2C[C@H]3OCC[C@H]3[C@H](C(=O)NC3CCC3)C2)nn1` came in with a Percent Effect of 11.8%.

`c1cncc(-c2ccc3c(c2)C2(CCNCC2)CC3)c1` registered a Percent Effect of -17.2%.

As for `Cc1nnc(N2C[C@H](C(=O)NCC3CC3)[C@@H]3CCO[C@@H]3C2)s1`, the Percent Effect amounted to 2.91%.

Take `COc1ccccc1C1(CNCc2cccc(C#N)c2)CCOCC1`: the Percent Effect came to 49.5%.

Regarding `COc1cc(C(=O)N2CCO[C@H]3[C@H](OCC4CC4)CC[C@@H]32)ccc1F`, the Percent Effect amounted to 12.1%.

`O=S(=O)(c1cccs1)N1CC[C@H]2[C@H]1CCN2c1ncccn1` showed a Percent Effect of 11.7%.

`O=C(N[C@@H]1CN(c2ncccn2)C[C@@H]2CCCO[C@@H]21)c1ccnnc1`: the Percent Effect is 22.9%.

As for `COC(=O)[C@@H](NC(=O)c1coc(COc2cccc(F)c2)n1)C(C)C`, the Percent Effect was 6.58%.

The molecule `COc1cccn(CC(=O)N(C)CCC2CCOCC2)c1=O` showed a Percent Effect of 91.2%.

`CNc1cc2c(nn1)CCN(C(=O)c1cc(F)cc(F)c1)C2` registered a Percent Effect of 21.3%.

Consider `CNC(=O)[C@@]12CCO[C@@H]1CCN(S(=O)(=O)c1ccc(C)cc1)C2`, for which the Percent Effect is -5%.

Molecule `CC(C)CN1CCC(NCCNc2cccnc2)CC1` had a Percent Effect of 9.76%.

Regarding `CCCN(C(=O)c1cnccn1)c1nc2c(s1)CCc1c-2cnn1C`, the Percent Effect was 94.8%.

On to `O=C(NC[C@H]1CC[C@H](c2nnc(-c3cccnc3)o2)CC1)C1CC1`, for which the Percent Effect amounted to -19.9%.

`COc1cccc(C(=O)N2CCCCC2c2nccs2)c1OC` (centres undefined): the Percent Effect stood at 4.39%.

`Cc1ccc(N(C)C2CCN(C(=O)CCc3ccco3)CC2)nn1`: the Percent Effect came to 58.5%.

In the case of `CNc1[nH]nc(N)c1NC(=O)c1ccccc1`, the Percent Effect amounted to 87.5%.

The molecule `N#Cc1ccc(CNCC2(c3ccccc3)CCOCC2)cc1` displayed a Percent Effect of 42.9%.

In turn, `CNC(=O)[C@H]1CC[C@@H]2[C@@H](CCN2c2ncccn2)O1` showed a Percent Effect of 14%.

Molecule `CCn1ncc(CN2C[C@@H]3CCCN3C[C@H]2CCSC)c1C` returned a Percent Effect of -58%.

For `COc1ccccc1C(C)(C)NCc1ccc(C)o1`, the Percent Effect worked out at 2.86%.
